Assay results published in PubChem BioAssay (EPA / NIEHS).
Calls of active or inactive are those of the source. Rule for the calls: active = hit-call score of the fitted dose curve at least 0.9, where 1 is the maximum; inactive = score below 0.9.

Experiments:
[1] = read-out: Vascular endothelial growth factor receptor 2 (Homo sapiens) (UniProt P35968); experiment: BSK_4H_VEGFRII: BioMAP Diversity Plus: 4H Assay for Vascular endothelial growth factor receptor 2 (VEGFR2) Biomarker Activity (AID 2283031); conditions: primary human endothelial cells (HUVEC); actives raise or lower the signal;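 for AC50: cell-surface VEGFR2 protein level quantified by ELISA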
Procedure, shortened: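 Primary human umbilical vein endothelial cells (4H system), 24 h exposure; cell-surface VEGFR2 measured by ELISA. Bidirectional fitting versus DMSO; cytotoxicity checked in parallel by SRB total-protein staining.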

[2] = read-out: Human Leukocyte Antigen - DR isotype (HLADR), HLA-DRA (gene 3122); experiment: BSK_BE3C_HLADR: BioMAP Diversity Plus: BE3C Assay for Human Leukocyte Antigen - DR isotype (HLADR) Biomarker Activity (AID 2283032); conditions: primary human bronchial epithelial cells; actives raise or lower the signal
Procedure, shortened: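 Primary human bronchial epithelial cells (BE3C); 24 h chemical exposure; HLA-DR by ELISA; bidirectional curve fit vs DMSO baseline.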

[3] = read-out: Vascular cell adhesion molecule 1 (VCAM1), VCAM1 (gene 7412); experiment: BSK_4H_VCAM1: BioMAP Diversity Plus: 4H Assay for Vascular cell adhesion molecule 1 (VCAM1) Biomarker Activity (AID 2283033); conditions: primary human endothelial cells (HUVEC); actives raise or lower the signal
Procedure, shortened: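 HUVEC, 24 h post-dose; VCAM-1 by ELISA. Bidirectional curve fit vs DMSO baseline. Parallel SRB total-protein stain (0.1% SRB after 10% TCA fixation, 560 nm) for cytotoxicity.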

[4] = read-out: Interferon-gamma inducible Protein 10 (IP10), CXCL10 (gene 3627); experiment: BSK_BE3C_IP10: BioMAP Diversity Plus: BE3C Assay for Interferon-gamma inducible Protein 10 (IP10) Biomarker Activity (AID 2283034); conditions: primary human bronchial epithelial cells; actives raise or lower the signal
Procedure, shortened: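 ELISA readout of IP-10 in BE3C system: primary human bronchial epithelial cells, 24 h post-dosing; bidirectional curve fit vs DMSO baseline.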

[5] = read-out: Monokine induced gamma interferon (MIG), CXCL9 (gene 4283); experiment: BSK_BE3C_MIG: BioMAP Diversity Plus: BE3C Assay for Monokine induced gamma interferon (MIG) Biomarker Activity (AID 2283035); conditions: primary human bronchial epithelial cells; actives raise or lower the signal
Procedure, shortened: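 ELISA quantified MIG after 24 h exposure of primary bronchial epithelial cultures, analysed in both directions relative to DMSO. Cytotoxicity tracked in parallel cultures by sulforhodamine B staining.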

[6] = read-out: Transforming growth factor beta 1 (TGFb1), TGFB1 (gene 7040); experiment: BSK_BE3C_TGFb1: BioMAP Diversity Plus: BE3C Assay for Transforming growth factor beta 1 (TGFb1) Biomarker Activity (AID 2283036); conditions: primary human bronchial epithelial cells; actives raise or lower the signal
Procedure, shortened: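 Read-out: ELISA for TGF-b1 in primary human bronchial epithelial cultures, 24 h post-dose. Bidirectional curve fitting vs DMSO control; gain or loss of signal both scored.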

[7] = read-out: Plasminogen activator inhibitor-1 (PAI1), SERPINE1 (gene 5054); experiment: BSK_BE3C_PAI1: BioMAP Diversity Plus: BE3C Assay for Plasminogen activator inhibitor-1 (PAI1) Biomarker Activity (AID 2283037); conditions: primary human bronchial epithelial cells; actives raise or lower the signal
Procedure, shortened: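 ELISA read-out of PAI-1 from human bronchial epithelial primary cells, 24 h post-dosing; bidirectional curve fit vs DMSO baseline, gain or loss of signal scored.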

[8] = read-out: urokinase plasminogen activator (uPA), PLAU (gene 5328); experiment: BSK_BE3C_uPA: BioMAP Diversity Plus: BE3C Assay for urokinase plasminogen activator (uPA) Biomarker Activity (AID 2283038); conditions: primary human bronchial epithelial cells; actives raise or lower the signal
Procedure, shortened: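 Primary human bronchial epithelial cells, uPA measured by ELISA 24 h after dosing. Bidirectional change relative to DMSO; cytotoxicity checked in parallel cultures by sulforhodamine B total-protein staining.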

[9] = read-out: Urokinase-type plasminogen activator receptor (uPAR), PLAUR (gene 5329); experiment: BSK_BE3C_uPAR: BioMAP Diversity Plus: BE3C Assay for Urokinase-type plasminogen activator receptor (uPAR) Biomarker Activity (AID 2283039); conditions: primary human bronchial epithelial cells; actives raise or lower the signal
Procedure, shortened: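 ELISA readout of uPAR on human lung primary bronchial epithelial cells, 24 h post-dosing. Bidirectional curve fit relative to DMSO vehicle baseline; gain or loss of signal both scored.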

[10] = read-out: Interleukin-6 (IL6), IL6 (gene 3569); experiment: BSK_CASM3C_IL6: BioMAP Diversity Plus: CASM3C Assay for Interleukin-6 (IL6) Biomarker Activity for (AID 2283040); conditions: primary human coronary artery smooth muscle cells; actives raise or lower the signal
[11] = read-out: Tissue plasminogen activator (tPA), PLAT (gene 5327); experiment: BSK_BE3C_tPA: BioMAP Diversity Plus: BE3C Assay for Tissue plasminogen activator (tPA) Biomarker Activity (AID 2283041); conditions: primary human bronchial epithelial cells; actives raise or lower the signal
Procedure, shortened: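 ELISA read-out of tPA on human primary bronchial epithelial cells, 24 h post-dosing; bidirectional fit vs DMSO negative control/baseline.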

[12] = read-out: Interleukin-8 (IL8), CXCL8 (gene 3576); experiment: BSK_CASM3C_IL8: BioMAP Diversity Plus: CASM3C Assay for Interleukin-8 (IL8) Biomarker Activity (AID 2283042); conditions: primary human coronary artery smooth muscle cells; actives raise or lower the signal;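 note: IL-8 protein level quantified by ELISA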
[13] = read-out: Human Leukocyte Antigen - DR isotype (HLADR), HLA-DRA (gene 3122); experiment: BSK_CASM3C_HLADR: BioMAP Diversity Plus: CASM3C Assay for Human Leukocyte Antigen - DR isotype (HLADR) Biomarker Activity (AID 2283043); conditions: primary human coronary artery smooth muscle cells; actives raise or lower the signal;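 note: cell-surface HLA-DR protein level quantified by ELISA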
[14] = read-out: Macrophage colony-stimulating factor (MCSF), CSF1 (gene 1435); experiment: BSK_CASM3C_MCSF: BioMAP Diversity Plus: CASM3C Assay for Macrophage colony-stimulating factor (MCSF) Biomarker Activity (AID 2283044); conditions: primary human coronary artery smooth muscle cells; actives raise or lower the signal;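 note: M-CSF protein amount quantified by ELISA after 24 h exposure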
[15] = read-out: Low-density lipoprotein receptor (LDLR), LDLR (gene 3949); experiment: BSK_CASM3C_LDLR: BioMAP Diversity Plus: CASM3C Assay for Low-density lipoprotein receptor (LDLR) Biomarker Activity (AID 2283045); conditions: primary human coronary artery smooth muscle cells; actives raise or lower the signal;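 note: LDLR protein level on the cell surface quantified by ELISA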
[16] = read-out: Monocyte Chemoattractant Protein-1 (MCP1), CCL2 (gene 6347); experiment: BSK_CASM3C_MCP1: BioMAP Diversity Plus: CASM3C Assay for Monocyte Chemoattractant Protein-1 (MCP1) Biomarker Activity (AID 2283046); conditions: primary human coronary artery smooth muscle cells; actives raise or lower the signal;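 note: MCP-1 level quantified by ELISA 24 h after dosing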
[17] = BSK_CASM3C_Proliferation: Cell Proliferation Assessment in the BioMAP Diversity Plus: CASM3C Assay (AID 2283047); conditions: primary human coronary artery smooth muscle cells;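 note: sulforhodamine B total protein stain as relative cell number at 560 nm; sub-confluent cells exposed 48 h before staining; fitted both ways against DMSO so gain or loss of cell number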
[18] = read-out: Monokine induced gamma interferon (MIG), CXCL9 (gene 4283); experiment: BSK_CASM3C_MIG: BioMAP Diversity Plus: CASM3C Assay for Monokine induced gamma interferon (MIG) Biomarker Activity (AID 2283048); conditions: primary human coronary artery smooth muscle cells; actives raise or lower the signal;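 note: MIG protein level measured by ELISA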
[19] = read-out: serum amyloid A (SAA), SAA1 (gene 6288); experiment: BSK_CASM3C_SAA: BioMAP Diversity Plus: CASM3C Assay for serum amyloid A (SAA) Biomarker Activity (AID 2283049); conditions: primary human coronary artery smooth muscle cells; actives raise or lower the signal;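 note: SAA protein level quantified by ELISA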
[20] = BSK_CASM3C_SRB: Viability Assessment in the BioMAP Diversity Plus: CASM3C Assay (AID 2283050); conditions: primary human coronary artery smooth muscle cells;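 note: total protein by SRB staining as cytotoxicity measure in parallel cultures; cells exposed to compound for 24 h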

Measured: AC50

C[C@]12CC[C@@H]3c4ccc(O)cc4CC[C@H]3[C@@H]1CCC2=O
inactive: [1] | [2] | [3] | [4] | [5] | [6] | [7] | [8] | [9] | [10] | [11] | [12] | [13] | [14] | [15] | [16] | [17] | [18] | [19] | [20]

CC[C@@H]1C[C@H](N(Cc2cc(C(F)(F)F)cc(C(F)(F)F)c2)C(C)=O)c2cc(C(F)(F)F)ccc2N1C(=O)OC(C)C
inactive: [1] | [2] | [3] | [4] | [5] | [6] | [7] | [8] | [9] | [10] | [11] | [12] | [13] | [14] | [16] | [18] | [19] | [20]
active: [15] 1.22 µM | [17] 1.37 µM

CCCCCCCCN(C)CCCCCCCC
inactive: [1] | [2] | [3] | [4] | [5] | [6] | [7] | [8] | [9] | [10] | [11] | [12] | [13] | [14] | [15] | [16] | [17] | [18] | [19] | [20]

CCCCCCCCCCCC[N+](C)(C)C
inactive: [1] | [10]
active: [2] 28.3 µM | [3] 26.8 µM | [4] 21.8 µM | [5] 33.1 µM | [7] 21.9 µM | [8] 31.6 µM | [9] 33.9 µM | [11] 15 µM | [12] 29.1 µM | [13] 14 µM | [14] 16.2 µM | [15] 21.2 µM | [16] 27.1 µM | [17] 12.9 µM | [18] 33.3 µM | [19] 26 µM | [20] 27.6 µM

Clc1ccccc1C(c1ccccc1)(c1ccccc1)n1ccnc1
active: [3] 33.5 µM | [4] 10.7 µM | [5] 9.5 µM | [6] 6.45 µM | [7] 7.59 µM | [8] 9.81 µM | [9] 9.68 µM | [10] 31.9 µM | [11] 5.41 µM | [12] 36.6 µM | [13] 28 µM | [14] 32.6 µM | [15] 36.9 µM | [16] 34.4 µM | [17] 22.5 µM | [18] 39.2 µM | [19] 27.1 µM | [20] 29.1 µM
inactive: [1]

Cc1oc2c(NC(=O)c3c(Cl)cccc3Cl)cccc2c1C(C)(C)O
inactive: [1] | [3] | [4] | [5] | [6] | [7] | [8] | [9] | [12] | [13] | [14] | [16] | [18] | [19] | [20]
active: [2] 18.1 µM | [10] 33.2 µM | [11] 15.1 µM | [15] 15.6 µM | [17] 20 µM

O=c1ccc2ccccc2o1
inactive: [1] | [2] | [3] | [4] | [5] | [6] | [7] | [8] | [9] | [10] | [11] | [12] | [13] | [14] | [15] | [16] | [17] | [18] | [20]
active: [19] 0.148 µM

CCCCOC(=O)c1ccc(O)cc1
inactive: [1] | [2] | [3] | [4] | [5] | [6] | [7] | [8] | [9] | [10] | [11] | [12] | [13] | [14] | [15] | [16] | [17] | [18] | [19] | [20]

CC(C)(C)c1cc(/C=C2\SC(N)=NC2=O)cc(C(C)(C)C)c1O
active: [1] 27.4 µM | [2] 7.46 µM | [3] 26.4 µM | [8] 3.97 µM | [10] 36.2 µM | [13] 20 µM | [14] 33.3 µM | [15] 29.1 µM | [16] 31.1 µM | [17] 29.1 µM | [18] 32 µM | [19] 31.6 µM | [20] 30.7 µM
inactive: [4] | [5] | [6] | [7] | [9] | [11] | [12]

O=C(OCCCCCCOC(=O)c1ccccc1)c1ccccc1
inactive: [1] | [2] | [3] | [4] | [5] | [6] | [7] | [8] | [9] | [10] | [11] | [12] | [13] | [14] | [15] | [16] | [17] | [18] | [19] | [20]

Oc1ccccc1
inactive: [1] | [2] | [3] | [4] | [5] | [6] | [7] | [8] | [9] | [10] | [11] | [12] | [13] | [14] | [15] | [16] | [17] | [18] | [19] | [20]
